Experimental data taken from ChEMBL document CHEMBL1157539, “Thousands of chemical starting points for antimalarial lead identification” (Nature, 2010).
Where “and” joins values, the source holds several entries; their conditions need not be identical. Identical values can stand only once.

What follows are molecules tested on Plasmodium falciparum (assay: GSK_TCMDC: Inhibition of Plasmodium falciparum 3D7 in whole red blood cells, using parasite LDH activity as an index of growth. Test compounds present at 2uM).
Type: functional
Work on `COc1ccc(CNC(=O)C2Cc3ccccc3CN2Cc2ccc3ccccc3c2)cc1` (stereo unspecified) yielded an Inhibition of 96%. Molecule `N#Cc1ccc(N/C(=N\c2ccc(-c3ccccc3)cc2)NCc2cccnc2)c(O)c1` has an Inhibition of 100%. Work on `O=C(/C=C/c1ccccc1Cl)Nc1ccc(Br)c(OCCN2CCN(CCN3CCCC3)CC2)c1.O=C(O)C(=O)O` yielded an Inhibition of 99%. For `COc1ccc2ncc(F)c(CCN3CC(O)C(CNCc4nc5c(cc4Cl)OCC(=O)N5)C3)c2n1.Cl` (stereo unspecified), the Inhibition was 93% and 90%. In the case of `CCOC(=O)c1ccc(NC(=O)Nc2cccc(-c3cccc(-c4nc5ccccc5[nH]4)c3)c2)cc1`, the Inhibition is reported as 100%. `CN(C)CC1CCCN1Cc1ccccc1-c1cnn(C)c(=O)c1Oc1cccc(C#N)c1.O=C(O)C(F)(F)F` (stereo unspecified) showed an Inhibition of 92%. Work on `Cc1ccc(C(C)C)c(Oc2ccc3nc(N)nc(N)c3c2)c1` yielded an Inhibition of 96%. In the case of `O=C(Nc1ccc(-c2ccc(CN3CCNCC3)cc2)cc1)c1cccc(Cl)c1.O=C(O)C(F)(F)F`, the Inhibition is reported as 91%. `COCCNCc1ccc(-c2ccc(CNc3ccc4ncccc4c3)cc2)cc1.O=C(O)C(F)(F)F` showed an Inhibition of 85%. `O=[N+]([O-])c1ccc(/C=N/O)nc1` was tested, and the Inhibition was 80%. Work on `CN1CCN(CC(=O)Nc2ccc(-c3cccc(-c4nc5cc(C(F)(F)F)ccc5[nH]4)c3)cc2)CC1` yielded an Inhibition of 100%. For `CC(=O)Nc1ccc(OCCCN(Cc2ccccc2C(F)(F)F)c2ccc(C(F)(F)F)c(C#N)c2)c(Cl)c1`, the Inhibition was 85%. In the case of `CC(=O)N1CCN(c2ccc(NC(=O)c3oc(-c4ccccc4)nc3C(F)(F)F)cn2)CC1`, the Inhibition is reported as 92%. With `CCOC(=O)c1sc(C(C)Nc2ccccc2)nc1-c1ccccc1` (stereo unspecified) the Inhibition was 95%. For `Cl.O=C(Nc1ccc(Cl)cc1)Nc1cccc(-c2cc(CNCCc3ccccc3)oc2-c2ccncc2)c1`, the Inhibition was 100%. Molecule `COC(=O)c1cc(C(=O)CN(Cc2ccccc2)C(C)C)ccc1O.Cl` has an Inhibition of 97%. `CC(C)CNCc1cccc(-c2cccc(CN(CCCN3CCN(C)CC3)C(=O)Nc3ccccc3)c2)c1.O=C(O)C(F)(F)F` showed an Inhibition of 95%. Molecule `O=C(Nc1ccc(Cl)c(Cl)c1)Nc1ccc2c(c1)CCNCC2.O=C(O)C(F)(F)F` has an Inhibition of 86%. With `O=C(Cc1c[nH]cn1)Nc1ccc(-c2ccc(-c3nc4cc(C(F)(F)F)ccc4[nH]3)s2)cc1` the Inhibition was 100%. In the case of `COc1ccc2nccc(NC(=O)N3CCC(NCc4cc5ccccc5[nH]4)CC3)c2n1.O=C(O)C(=O)O`, the Inhibition is reported as 85%. With `Nc1oc2c(CN3CCCCCC3)c(O)ccc2c(=O)c1-c1nc2ccccc2s1` the Inhibition was 100%. `CN(CCN)Cc1cccc(-c2cccc(-c3nc4cc(C(F)(F)F)ccc4[nH]3)c2)c1.O=C(O)C(F)(F)F` gave an Inhibition of 99%. Work on `COc1ccc(Cl)cc1-c1nc(C(=O)NCCN2CCCCC2)c(C(C)C)s1.O=C(O)C(F)(F)F` yielded an Inhibition of 100%. Work on `NCc1cccc(-c2ccccc2CNC2CCN(Cc3ccccc3)CC2)c1.O=C(O)C(F)(F)F` yielded an Inhibition of 94%. Molecule `CCCc1cc(NCC)nc(Nc2ccc(F)cc2)n1` has an Inhibition of 86%. Work on `NC1CCN(c2nc(NCCCc3ccc(O)cc3)nc(NCc3ccccc3-c3ccccc3)n2)CC1.O=C(O)C(F)(F)F` yielded an Inhibition of 100%.

These molecules were tested on Plasmodium falciparum (assay: GSK_TCMDC: Inhibition of Plasmodium falciparum Dd2 in whole red blood cells, using parasite LDH activity as an index of growth. Test compounds present at 2uM).
Type: functional
Molecule `O=S(=O)(c1ccc2cc[nH]c2c1)N1CCC[C@@H]1CCN1CCC(c2c[nH]c3cnccc23)CC1` has an Inhibition of 0%. In the case of `COc1ccc2ccccc2c1CNCC1CCN(CC2CCCCC2)CC1.O=C(O)C(F)(F)F`, the Inhibition is reported as 27%. For `O=C1COc2ccc3ccccc3c21`, the Inhibition was 3%. Work on `Cc1c(CNCCCNc2cc(=O)c3ccccc3[nH]2)sc(-c2ccco2)c1Br.Cl` yielded an Inhibition of 39%. `CC=CC(=O)N1CCN(c2nccc(-c3ccc(C(C)(C)C)cc3)n2)CC1` gave an Inhibition of 70%. With `Cc1ccc(NC(=O)c2cccc(N3CCN(c4ccncc4)CC3)c2)cc1F.O=C(O)C(F)(F)F` the Inhibition was 72%. Work on `O=C(O)C(F)(F)F.c1ccc(CNCc2cccc(-c3ccc(-c4nc5ccccc5[nH]4)cc3)c2)cc1` yielded an Inhibition of 39%. Molecule `CC1(C)N=C(N)N=C(N)N1c1cccc(I)c1.Cl` has an Inhibition of 85%. `Cc1cc(N[C@@H](Cc2ccccc2)C(=O)NC2CCCC2)nc(NCc2ccccc2C)n1.O=C(O)C(F)(F)F` showed an Inhibition of 20%. Work on `COc1cccc(OC2CCN(C(=O)c3cc(C(C)(C)C)nn3Cc3ccccc3)CC2)c1` yielded an Inhibition of 98%. `CCn1ncc2c(N3CCCC3=O)cc(C(=O)N[C@@H](Cc3ccccc3)[C@H](O)CNC(C)(C)c3cccc(C(F)(F)F)c3)cc21` was tested, and the Inhibition was 99%. Work on `CCCCn1c(Sc2ccc(C#N)c([N+](=O)[O-])c2)nnc1-c1cccc(Cl)c1` yielded an Inhibition of 87%. `Br.COc1ccc(CCON2C(=N)N=C(N)NC2(C)C)cc1OC` was tested, and the Inhibition was 93%. `Cc1ccc(Cn2cnc(N3CC(C)NC(C)C3)cc2=O)cc1NC(=O)Nc1ccc(-c2ccccc2)cc1.O=C(O)C(F)(F)F` (stereo unspecified) showed an Inhibition of 15%. `COc1ccc(CNC(=O)C2Cc3ccccc3CN2Cc2ccc3ccccc3c2)cc1` (stereo unspecified) showed an Inhibition of 84%. `N#Cc1ccc(N/C(=N\c2ccc(-c3ccccc3)cc2)NCc2cccnc2)c(O)c1` gave an Inhibition of 46%. With `O=C(/C=C/c1ccccc1Cl)Nc1ccc(Br)c(OCCN2CCN(CCN3CCCC3)CC2)c1.O=C(O)C(=O)O` the Inhibition was 89%. In the case of `COc1ccc2ncc(F)c(CCN3CC(O)C(CNCc4nc5c(cc4Cl)OCC(=O)N5)C3)c2n1.Cl` (stereo unspecified), the Inhibition is reported as 23% and 15% and 30%. Molecule `CCOC(=O)c1ccc(NC(=O)Nc2cccc(-c3cccc(-c4nc5ccccc5[nH]4)c3)c2)cc1` has an Inhibition of 99%. `CN(C)CC1CCCN1Cc1ccccc1-c1cnn(C)c(=O)c1Oc1cccc(C#N)c1.O=C(O)C(F)(F)F` (stereo unspecified) was tested, and the Inhibition was 15%. `Cc1ccc(C(C)C)c(Oc2ccc3nc(N)nc(N)c3c2)c1` was tested, and the Inhibition was 33%. Molecule `O=C(Nc1ccc(-c2ccc(CN3CCNCC3)cc2)cc1)c1cccc(Cl)c1.O=C(O)C(F)(F)F` has an Inhibition of 16%. Work on `COCCNCc1ccc(-c2ccc(CNc3ccc4ncccc4c3)cc2)cc1.O=C(O)C(F)(F)F` yielded an Inhibition of 4%. `O=[N+]([O-])c1ccc(/C=N/O)nc1` was tested, and the Inhibition was 98%. With `CN1CCN(CC(=O)Nc2ccc(-c3cccc(-c4nc5cc(C(F)(F)F)ccc5[nH]4)c3)cc2)CC1` the Inhibition was 93%. Molecule `CC(=O)Nc1ccc(OCCCN(Cc2ccccc2C(F)(F)F)c2ccc(C(F)(F)F)c(C#N)c2)c(Cl)c1` has an Inhibition of 43%. `CC(=O)N1CCN(c2ccc(NC(=O)c3oc(-c4ccccc4)nc3C(F)(F)F)cn2)CC1` was tested, and the Inhibition was 93%. `CCOC(=O)c1sc(C(C)Nc2ccccc2)nc1-c1ccccc1` (stereo unspecified) gave an Inhibition of 91%. `Cl.O=C(Nc1ccc(Cl)cc1)Nc1cccc(-c2cc(CNCCc3ccccc3)oc2-c2ccncc2)c1` was tested, and the Inhibition was 92%. Work on `COC(=O)c1cc(C(=O)CN(Cc2ccccc2)C(C)C)ccc1O.Cl` yielded an Inhibition of 0%. `CC(C)CNCc1cccc(-c2cccc(CN(CCCN3CCN(C)CC3)C(=O)Nc3ccccc3)c2)c1.O=C(O)C(F)(F)F` was tested, and the Inhibition was 76%. `O=C(Nc1ccc(Cl)c(Cl)c1)Nc1ccc2c(c1)CCNCC2.O=C(O)C(F)(F)F` showed an Inhibition of 37%. `O=C(Cc1c[nH]cn1)Nc1ccc(-c2ccc(-c3nc4cc(C(F)(F)F)ccc4[nH]3)s2)cc1` gave an Inhibition of 99%. For `COc1ccc2nccc(NC(=O)N3CCC(NCc4cc5ccccc5[nH]4)CC3)c2n1.O=C(O)C(=O)O`, the Inhibition was 29%. In the case of `Nc1oc2c(CN3CCCCCC3)c(O)ccc2c(=O)c1-c1nc2ccccc2s1`, the Inhibition is reported as 99%. Work on `CN(CCN)Cc1cccc(-c2cccc(-c3nc4cc(C(F)(F)F)ccc4[nH]3)c2)c1.O=C(O)C(F)(F)F` yielded an Inhibition of 98%. `COc1ccc(Cl)cc1-c1nc(C(=O)NCCN2CCCCC2)c(C(C)C)s1.O=C(O)C(F)(F)F` was tested, and the Inhibition was 37%. With `NCc1cccc(-c2ccccc2CNC2CCN(Cc3ccccc3)CC2)c1.O=C(O)C(F)(F)F` the Inhibition was 4%. For `CCCc1cc(NCC)nc(Nc2ccc(F)cc2)n1`, the Inhibition was 36%. In the case of `NC1CCN(c2nc(NCCCc3ccc(O)cc3)nc(NCc3ccccc3-c3ccccc3)n2)CC1.O=C(O)C(F)(F)F`, the Inhibition is reported as 45%.
